Where “and” joins values, the source holds several entries; their conditions need not be identical. Equal entries are not always repeated. The whole screen tested about 3,300 compounds, of which about 280 (8.5%) were called active. Many of the other results were omitted from the sample, so actives are more common in it than they were. Unmarked numbers belong to inactive results.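 The calls were made as follows: active = mean growth inhibition over the two runs of 50% or more; inactive = mean growth inhibition under 50%.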
Test: A549 NSCLC cell proliferation inhibitors – ATP luminescence, human non-small cell lung line, primary screen (AID 371);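 also: compound exposure lasted 72 h before the ATP read; 0% = untreated cell signal and 100% = no luminescence left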
Settings: at 10 µM, hits give high values
Molecule Clc1ccc(-c2nn3c(-c4cccc(Cl)c4)nnc3s2)cc1 has a growth inhibition of 22.7%.
CCC1CCCCN1c1nc(-c2cccc(OC)c2O)nc2ccccc12 (centres undefined) showed a growth inhibition of 45%.
For COc1ccccc1N=Cc1nc(-c2ccccc2)oc1OC(C)=O, the growth inhibition was 51.8% (active).
For CCOC(=O)C1=C(C)NC(=O)NC1c1ccc2c(c1)OCO2 (centres undefined), the growth inhibition was 5.16%.
CCOC(=O)c1[nH]c2ccc(Br)cc2c1NC(=O)CCN1CCC(C(=O)OCC)CC1 gave a growth inhibition of 41.5%.
With COc1ccc(CCn2c(=N)c(C#N)cc3c(=O)n4ccccc4nc32)cc1 the growth inhibition was 11.5%.
For COc1ccc(Nc2cc(C)nc(-n3nc(C)cc3C)n2)cc1, the growth inhibition was 66.2% (active).
For CCCc1cc(-c2nc(N)ncc2-c2ccc3c(c2)OCCCO3)c(O)cc1OC, the growth inhibition was 78.2% (active).
COc1ccc(/C(O)=C2/C(=O)C(=O)N(CCN3CCOCC3)C2c2ccccn2)cc1 (centres undefined) showed a growth inhibition of 7.6%.
Molecule Cc1cc(C)n(CC2CC(=O)N(c3ccc(C)c(Cl)c3)C2=O)n1 (centres undefined) has a growth inhibition of 0.93%.
In the case of Cc1ccc(-n2ncc3c(NCc4ccc5c(c4)OCO5)ncnc32)c(C)c1, the growth inhibition is reported as 52.8% (active).
With C=C(C)CSc1nnc2n(C)c(=O)c3c4c(sc3n12)CCC4 the growth inhibition was 20.2%.
In the case of CCOP(=O)(c1ccccc1)c1nc(-c2ccc(F)cc2)oc1N1CCCCC1 (centres undefined), the growth inhibition is reported as 35.1%.
Work on Cc1ccc(OCC(=O)N(C)CCc2ccccn2)cc1 yielded a growth inhibition of -1.84%.
Molecule CCn1cc(/C=N/O)c(C)n1 has a growth inhibition of -8.38%.
With Cc1cccc(NC(=O)c2c(C)cc(=O)oc2C)n1 the growth inhibition was -3.57%.
Cn1c(N2CCOCC2)nc2c1c(=O)n(Cc1ccc(Cl)c(Cl)c1)c(=O)n2C showed a growth inhibition of 36.7%.
Cc1nn(C)cc1C1C2=C(CC(C)(C)CC2=O)OC2=C1C(=O)CC(C)(C)C2 gave a growth inhibition of 1.38%.
With O=C(Nc1ccccc1)c1cc(N2CCOCC2)nc2ccccc12 the growth inhibition was 8.97%.
With O=C1c2ccccc2C(=O)N1CCN1CCc2ccccc21 the growth inhibition was 8.36%.
For CC(NC(=O)Nc1ncccn1)(C(F)(F)F)C(F)(F)F, the growth inhibition was 0.51%.
Molecule C=CCNc1nc(-c2cccc(OC)c2O)nc2ccccc12 has a growth inhibition of 24.3%.
With Clc1ccc(-n2ncc3c(NCc4ccco4)ncnc32)cc1 the growth inhibition was 51.6% (active).
With CN(CC(O)COc1ccc(OCC(O)CN(C)C2CCCCC2)cc1)C1CCCCC1 (centres undefined) the growth inhibition was 50.1% (active).
Cc1ccc(C(=O)C2=C(O)C(=O)N(c3ncccn3)C2c2cccc(Cl)c2)o1 (centres undefined) showed a growth inhibition of -5.18%.
For CN(C)c1ccc(C2C3C(=O)N(c4ccc(C(=O)O)cc4)C(=O)C3ON2c2ccccc2)cc1 (centres undefined), the growth inhibition was 4.19%.
CCOC(=O)c1[nH]c2ccc(OC)cc2c1NC(=O)CCN1CCCC(C)C1 (centres undefined) showed a growth inhibition of 6.76%.
Molecule CCC(=O)Nc1cccc(-c2nnc(SCC(=O)NCc3ccco3)n2C)c1 has a growth inhibition of -4.64%.
For CCCCSc1nc(N)c(C#N)c(-c2cccs2)c1C#N, the growth inhibition was 40.8%.
COc1ccc(C2(CN(C(C)=O)C(C)=O)CCCC2)cc1OC showed a growth inhibition of 9.44%.
In the case of O=C(NCc1ccco1)c1ccc(=O)[nH]n1, the growth inhibition is reported as -4.07%.
With CSc1nc(N)nc(SCC(=O)C23CC4CC(CC(C4)C2)C3)c1C#N the growth inhibition was 74.9% (active).
Molecule COc1ccccc1-c1nn2c(-c3ccco3)nnc2s1 has a growth inhibition of 21.8%.
With OC(CCN1CCCC1)(c1ccccc1)C1CCCCC1 (centres undefined) the growth inhibition was 7.22%.
Work on O=C(c1ccccc1F)N1CCC(N2CCCCCC2)CC1 yielded a growth inhibition of 2.62%.
For Fc1cnc(N2CCOCC2)nc1NCc1ccccc1, the growth inhibition was -1.26%.
In the case of CC1CCc2cc(F)cc3c(O)c(C(=O)NCC4CCCO4)c(=O)n1c23 (centres undefined), the growth inhibition is reported as 61.9% (active).
With COC(=O)c1cc(=O)n2c(-c3ccc(OC)cc3)csc2n1 the growth inhibition was -0.07%.
With CCOC(=O)C1CCN(c2nc3ccccc3nc2C(C#N)C(=O)NCCc2ccccc2)CC1 (centres undefined) the growth inhibition was 30.8%.
In the case of COc1ccc(C=NCCCN2CCOCC2)cc1, the growth inhibition is reported as 2.05%.
Work on COc1cccc(N2CCN(C3CC(=O)N(c4cccc(Cl)c4)C3=O)CC2)c1 (centres undefined) yielded a growth inhibition of 4.23%.
In the case of CCn1cc(C(=O)NCc2ccccn2)c(=O)c2cc(F)c(N3CCN(C)CC3)cc21, the growth inhibition is reported as -0.7%.
Work on CC1(C)C2CCC1(C)C(NC(=O)CCN1CCCCC1)C2 (centres undefined) yielded a growth inhibition of 7.81%.
For CCN(CC)CC(=O)Nc1c(C)cccc1C, the growth inhibition was -1.4% and -6.03%.
Molecule CC[C@H]1OC(=O)C[C@@H](O)[C@H](C)[C@@H](O[C@@H]2O[C@H](C)C[C@H](N(C)C)[C@H]2O)[C@@H](CC=O)C[C@@H](C)C(=O)C=C[C@]2(C)O[C@H]2[C@@H]1C has a growth inhibition of 24.4%.
With CC(COc1ccccc1)N(CCCl)Cc1ccccc1 (centres undefined) the growth inhibition was 54.1% (active).
For O=C(CSc1nc2ccccc2c(=O)n1CC1CCCCC1)N1CCOCC1, the growth inhibition was 19.6%.
Work on N#CC(C(=O)Nc1ccc(Cl)c(Cl)c1)=C1Nc2ccccc2N1 yielded a growth inhibition of 38.8%.
With Cn1nnnc1-c1cc(Br)ccc1NC(=O)c1ccccc1 the growth inhibition was 10.8%.
CC1(C)Cc2c(C#N)c(NCC3CCCO3)nc(-c3ccco3)c2CO1 (centres undefined) showed a growth inhibition of 11%.
With CCOC(=O)c1c(CN2CCN(C)CC2)n(C)c2cc(Br)c(OC)cc12 the growth inhibition was 89.8% (active).
Molecule NC(=O)C(c1ccccc1)C1CCCC1 (centres undefined) has a growth inhibition of 2%.
For CSc1ccc2c(c1)N(CCC1CCCCN1C)c1ccccc1S2 (centres undefined), the growth inhibition was 93.4% (active).
In the case of Cn1c(=O)c2c(nc(NCCCO)n2Cc2cccc(C(F)(F)F)c2)n(C)c1=O, the growth inhibition is reported as 29.2%.
For NS(=O)(=O)c1ccc(C(=O)O)cc1, the growth inhibition was -6.06%.
Molecule Cn1c(N2CCN(c3ccccn3)CC2)nc2c1c(=O)n(Cc1ccccc1Cl)c(=O)n2C has a growth inhibition of 7.18%.
Molecule Cc1[nH]nc2c1C(CCc1ccccc1)C(C#N)=C(N)O2 (centres undefined) has a growth inhibition of 0.1%.
CN(C)CCCOC(=O)c1ccc(Cl)cc1Cl gave a growth inhibition of 5.84%.
With COc1cccc(C(=O)N2CCN(Cc3ccccn3)CC2)c1OC the growth inhibition was -2.78%.
COc1cccc(-c2nc(N3CCCCC3)c3ccccc3n2)c1O showed a growth inhibition of 49.3%.
CCOCCSc1nc2c(c(=O)[nH]c(=O)n2C)n1CCCc1ccccc1 showed a growth inhibition of 20.2%.
For COc1ccc(N/C(=N\c2nc(C)cc(C)n2)NC(=O)C(C)C)cc1OC, the growth inhibition was 7.92%.
In the case of COc1cc(-c2nn3c(C4CCCCC4)nnc3s2)cc(OC)c1OC, the growth inhibition is reported as 18.1%.
Work on C=CCn1c(SCC(=O)OC)nc2sc3c(c2c1=O)CCN(C)C3 yielded a growth inhibition of 0.89%.
